# Screening data as filed in PubChem BioAssay.
# TGFb SMAD3 inh: blocks TGF-b signaling; HepG2 CAGA-GFP TGF-b/SMAD3 reporter, GFP fluorescence, 18 h; TGF-beta stimulated, 500 pg/mL final; Potency, µM (series often up to 46.1 µM), usual class: inhibitors; actives 1.2% (n = 410,000); further: nearly all actives have a fitted effect of over 65% in size
#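 HEPG2 CAGA-GFP reporter cells (1000/well, DMEM with 1% FBS) received compounds, then recombinant TGF-beta at 500 pg/mL final for 18 hours at 37 degrees C. Per-cell GFP summed per well was normalised to unstimulated and stimulated DMSO controls before curve fitting.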
# TDP1 block: inhibitors of human tyrosyl-DNA phosphodiesterase TDP1; Potency, µM (highest dose often 130 µM), hits mostly inhibitors; Q9NUW8; AID 485290; actives 0.28% (n = 350,000); recombinant TDP1, AlphaScreen DNA substrate cleavage; further: nearly all actives have a fitted effect of over 40% in size
# Target sequence (Q9NUW8 whole entry, looked up): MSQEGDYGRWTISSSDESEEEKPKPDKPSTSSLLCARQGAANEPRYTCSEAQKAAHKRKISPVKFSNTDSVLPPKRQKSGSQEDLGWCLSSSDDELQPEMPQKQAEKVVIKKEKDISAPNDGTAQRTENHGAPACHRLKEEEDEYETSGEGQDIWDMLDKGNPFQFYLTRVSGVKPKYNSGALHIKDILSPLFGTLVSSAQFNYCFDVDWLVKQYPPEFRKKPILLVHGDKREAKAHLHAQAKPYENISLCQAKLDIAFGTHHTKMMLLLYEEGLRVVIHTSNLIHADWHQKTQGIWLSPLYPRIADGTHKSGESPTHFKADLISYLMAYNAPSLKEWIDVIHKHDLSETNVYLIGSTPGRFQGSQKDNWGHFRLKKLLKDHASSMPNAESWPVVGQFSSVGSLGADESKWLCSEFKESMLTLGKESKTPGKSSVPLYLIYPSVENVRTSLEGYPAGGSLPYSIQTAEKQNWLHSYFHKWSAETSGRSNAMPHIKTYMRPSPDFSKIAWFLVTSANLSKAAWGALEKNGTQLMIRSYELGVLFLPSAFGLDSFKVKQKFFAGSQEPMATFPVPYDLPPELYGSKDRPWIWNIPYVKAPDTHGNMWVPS
#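 AlphaScreen read-out: signal falls as enzyme removes the 3' tyrosine-FITC from a 5'-biotinylated DNA oligo (15 nM, 5 min, RT). Enzyme was E. coli-made recombinant Tdp1 at 1 nM, exposed to compound for 15 min beforehand; beads 10 ug/ml, 10 min.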
# HepG2 tox: counter-screen for TGF-b inhibitors: cytotoxicity in HepG2 cells. HepG2 CAGA-GFP viability, ATP luminescence, 18 h. Potency, µM (doses to about 46.1 µM), most hits filed as cytotoxic. actives 0.76% (n = 410,000)
#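 HepG2 CAGA-GFP cells (1000/well, DMEM with 1% FBS) received compound, then TGF-beta at 500 pg/mL final, and were incubated 18 hours at 37 degrees C. Viability was read by CellTiter-Glo luminescence. Media-only wells were set as complete cell-killing and DMSO as no toxicity.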
# DT40 TDP1 CPT: growth inhibition of DT40 Tdp1-/-;hTDP1 cells with camptothecin (screen for TDP1 inhibitors) | chicken DT40 Tdp1-/-;hTDP1 cells + 20 nM CPT, ATP luminescence, 48 h | Potency, µM (top dose mostly 46.2 µM), hits mostly inhibitors | actives 12% (n = 420,000); further: nearly all actives have a fitted effect of over 55% in size
#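 Chicken DT40 Tdp1-/- cells complemented with human TDP1, 400 cells/well, exposed to compounds plus 20 nM camptothecin for at least 48 h at 37 C; viability read as ATP content by CellTiter-Glo luminescence.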
# TDP1 cell noCPT: qHTS for Inhibitors of human tyrosyl-DNA phosphodiesterase 1 (TDP1): qHTS in cells in absence of CPT; DT40 Tdp1-/- hTDP1 cells, no CPT, ATP luminescence, 48 h; actives 15% (n = 420,000); Potency, µM (highest dose often 46.2 µM), hits mostly inhibitors; further: nearly all actives have a fitted effect of over 55% in size
#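 Luminescent ATP content (CellTiter-Glo) served as the growth readout. Knockout chicken DT40 cells expressing human TDP1 were exposed to compounds without camptothecin for a minimum 48 hr at 37 °C.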
# IL-1B inflam inh: inhibitors of inflammasome signaling (IL-1 beta secretion); AID 743279; activity change, % at 57.5 µM; THP-1 LPS/ATP IL-1B secretion, AlphaLISA, 16 h; stronger effect = lower value; actives 4.7% (n = 360,000); in the data active means activity change below about -50%; inconclusive means mostly about -30% to -49%
#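 THP-1 cells pretreated 1 hr with compounds (up to 57.5 uM final), then stimulated with LPS (250 ng/mL final) plus ATP (1.25 mM final); secreted IL-1B measured by AlphaLISA after 16 hr, decreased signal indicating inhibition.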
# Hits are given with their value; - = inactive; ? = inconclusive; . = not tested or not shown; [ ] = dose if it differs, or a comment. This is a sample that favours compounds with a hit; in the whole collection about 19% have one here. Unless noted, the call rests on the fitted dose curve; in most records, active means well fitted curve in the direction sought with a large enough effect; inconclusive means small, poorly fitted or top-dose-only effect, or another doubt; inactive means no such curve, though single readings can be large; an effect the other way counts as inactive or inconclusive.
SMILES,TGFb SMAD3 inh,TDP1 block,HepG2 tox,DT40 TDP1 CPT,TDP1 cell noCPT,IL-1B inflam inh
CCc1ccccc1NC(=O)N[C@H](C(=O)O)C(C)CC (stereo partly specified),-,-,-,?,14.6µM,-
COc1ccc([C@@H]2[C@@H]3C(=O)N(C(C)(C)C)C(=O)[C@@H]3[C@]3(C)C(=O)N(c4ccc(C)cc4)C(=O)N23)cc1,-,.,-,-,-,-
Cc1cc(C)c2nc(N3CCC(C(=O)N4CCN(C(=O)c5ccco5)CC4)CC3)sc2c1,?,-,-,?,15µM,?
CC(C)Cn1c(SCC(=O)O)nnc1-c1cccc(S(=O)(=O)N2CCOCC2)c1,-,-,-,-,-,-
Cc1ccc(NC(=O)CSc2nc3c(c(=O)[nH]2)CCC3)c(C)c1,-,-,-,-,-,-
CCN(CC)S(=O)(=O)c1ccc(/C=C/C(=O)OCC#N)cc1,-,-,-,-,-,-
Cc1ccc(NC(=S)NCCC2=CCCCC2)cc1,-,-,-,?,23µM,-
CCN(CC)c1nc(NN)nc(Nc2ccc(C)c(Cl)c2)n1,-,.,-,?,?,-76.1
CN(C)c1ccc(/C=C/c2ccccn2)cc1,-,.,-,1.41µM,4.47µM,.
CCCOc1ccc(F)cc1-c1cc(C(=O)NC(C)C)[nH]n1,-,.,-,?,?,-
CCCn1cnc2c(SCc3ccccc3)nc(N)nc21,-,.,-,-,?,-
COc1ccc2c(c1)CCC1C2CC[C@@]2(C)C1CC[C@@H]2NCCCCCCN1C(=O)C=CC1=O (stereo partly specified),.,-,.,.,.,.
O=C(CCSCc1cccc(Cl)c1)N1CCN(c2ccc(Cl)cc2)CC1,?,-,-,?,?,.
CCCn1cnc2c(SCc3ccc(Cl)cc3)nc(N)nc21,-,.,-,?,?,-63.3
CCN1CCN(c2nnc(-c3ccccc3)c3ccccc23)CC1,-,.,-,-,-,-
COc1cc(-c2cc(=O)c3c(O)cc(O)cc3o2)ccc1O,?,-,-,21µM,?,-64
CC(OC(=O)c1cnc(Cl)c(Cl)c1)C(=O)NCc1ccccc1 (stereo unspecified),-,-,-,?,-,-87.2
CCNC(=O)N1C[C@H]2CON(C)[C@H]2C[C@H]1c1ccccc1Br,-,.,-,-,-,-
CCOc1ccc(Br)cc1S(=O)(=O)Nc1cccc(S(=O)(=O)N(C)c2ccccc2)c1,11.2µM,-,-,-,-,-
CC(C)(C)c1ccc(OCc2cc(=O)n3c4c(sc3n2)CCCC4)cc1,-,-,-,-,-,.
Cc1ccc(C(=O)N2CCN(Cc3ccc4c(c3)OCO4)CC2)c(Cl)c1,?,.,-,8.2µM,16µM,-59
CC(=O)C1=C(O)C(=O)N(c2ccccn2)C1c1ccccc1[N+](=O)[O-] (stereo unspecified),-,.,-,?,16µM,-
Oc1ccccc1CN1CCN(C(O)(c2ccccc2)c2ccccc2)CC1,?,.,-,?,?,?
COC(=O)c1ccccc1NC(=S)NC(=O)COc1ccccc1,-,-,-,-,?,-
COc1ccc(OCc2cc(C(=O)NCC(C)(C)N3CCOCC3)no2)c(Cl)c1,-,-,-,23µM,21µM,-
SMILES,TGFb SMAD3 inh,TDP1 block,HepG2 tox,DT40 TDP1 CPT,TDP1 cell noCPT,IL-1B inflam inh
C=CC(=O)Nc1ccc(CN2C(=O)N(c3c(Cl)c(OC)cc(OC)c3Cl)Cc3cnc(NCCCCN(CC)CC)nc32)cc1,?,-,-,12µM,13µM,-67
Cc1cc(C)n2c(Nc3c(C)cccc3C)c(-c3ccccn3)nc2n1,.,.,.,5.8µM,7.3µM,-
CCOC(=O)[C@]12CCCC=C1N(Cc1ccco1)C(=O)[C@H](CC(=O)NCc1cccs1)C2,.,.,.,?,26µM,-
Cc1sc(NC(=O)CCS(=O)(=O)c2ccccc2)c(C#N)c1C,-,.,-,23µM,?,-
Cc1cc(C(=O)COC(=O)c2ccco2)c(C)n1Cc1ccco1,-,-,-,?,-,-
ON=C1c2ccccc2-c2ccc(O)cc21,?,.,-,?,-,?
